IL-2 act = qHTS of IL-2 Activators; IL-2 activation reporter assay, cell-based qHTS; stimulated with anti-CD3/CD4/CD28 beads; in transgenic mouse T cells; activation, % (series mostly up to about 46 µM); 360,000 tested, 0.065% active; AID 652025, 2013; in the data active = activation above about 50%; inconclusive = mostly about 30% to 49%
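Quantitative HTS in unstimulated transgenic mouse T cells, with memory T cells as non-tolerant control and PMA/ionomycin as tolerance-bypass control. Compound pretreatment lasted 60 minutes before 18 h bead stimulation; EGFP/DsRed fluorescence read.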
ELG1 DNA repair = qHTS screen for small molecules that inhibit ELG1-dependent DNA repair in human embryonic kidney (HEK293T) cells expressing luciferase-tagged ELG1. AID 504467, 2011. HEK293T ELG1-luciferase reporter, luminescence, 16 h; DNA damage induced by 5-fluorouridine. 330,000 tested, 2.3% active. Potency, µM (top dose mostly 46.1 µM), actives largely listed as inhibitors; also: nearly all actives have a fitted effect of over 55% in size
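Step one: seed 2,000 cells per well. Step two: pin-transfer compound or DMSO alongside 5-fluorouridine. Step three: incubate 16 hr, 37 °C, 5% CO2. Step four: add ONE-Glo, wait 30 min, read luminescence.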
BRCA1 expr up = qHTS Assay to Identify Small Molecule Activators of BRCA1 Expression; 380,000 tested, 1.1% active; MCF7-BRCA1-FFLuc reporter, luminescence, 48 h; response scale: scaled: vehicle 0%, 10 µM genistein 100%; Potency, µM (doses to about 46.1 µM), most hits filed as activators; also: nearly all actives have a fitted effect of over 80% in size
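MCF7 cells carrying a BRCA1-firefly luciferase reporter (2000 cells/well, phenol-red free MEM) were attached for 2 h at 37 °C, then given compounds for 48 h. Luminescence was read 15 min after luciferase reagent; activity normalized to genistein (10 microM) and DMSO.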
Nrf2 ARE act = qHTS of Nrf2 Activators | AREc32 ARE-luciferase reporter (MCF7-derived line), luminescence, 24 h | Potency, µM (titrated, usually from 46.1 µM), most hits filed as activators | 410,000 tested, 0.31% active; also: nearly all actives have a fitted effect of over 65% in size
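AREc32_Fluc, 1000 cells/well, OPTI-MEM + 5% FBS, o/n 37 deg C 5% CO2; 23 nL cpd by pin tool, 24 hr; Steady-Glo 30 min RT, luminescence.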
Large screens that a line does not name were inactive. Rows were chosen to be rich in hits. Some 3.1% of all compounds tested hit in one or more screens of this group. Unless noted, calls follow the shape of the dose curve; as a rule, active = well fitted curve in the direction sought with a large enough effect; inconclusive = small, poorly fitted or top-dose-only effect, or another doubt; inactive = no such curve, though single readings can be large; an effect the other way counts as inactive or inconclusive.

COc1ccc(OC)c(CNC(=O)c2cnc3c(C)cccn3c2=O)c1	none (no result: IL-2 act, ELG1 DNA repair, BRCA1 expr up)
CC(C)NC(=O)C1(C)CN(S(C)(=O)=O)CC(=O)N1Cc1ccc2c(c1)OCO2 (centres undefined)	none (no result: ELG1 DNA repair, BRCA1 expr up, Nrf2 ARE act)
O=C(Nc1ccc(NC(=O)c2ccco2)nc1)c1ccco1	ELG1 DNA repair inconclusive
CCOC(=O)Nc1cccc(NC(=O)c2cc(OC)cc(OC)c2)c1	ELG1 DNA repair 15µM
CC(=O)Nc1nc(C)c(-c2csc(Nc3cccc(C(C)=O)c3)n2)s1	ELG1 DNA repair 5.8µM
CCOC(=O)c1ccc(NC(=O)c2cn(-c3ccccc3)nc2-c2ccc(C)cc2)cc1	none (no result: IL-2 act, ELG1 DNA repair, BRCA1 expr up)
COc1ccccc1NC(=O)CN(Cc1ccco1)C(=O)c1ccc(-n2nc(C)cc2C)cc1	ELG1 DNA repair 23.1µM
CCOC(=O)N1CCN(C(=O)c2cnn3c(C(F)(F)F)cc(-c4cccs4)nc23)CC1	ELG1 DNA repair 6.51µM
CCc1ccccc1S(=O)(=O)Cc1ccc(C(=O)NCCc2ccc(C)cc2)o1	none (no result: IL-2 act, ELG1 DNA repair, BRCA1 expr up)
COc1ccc(Oc2cnc3ccccc3n2)cc1	BRCA1 expr up 11.2µM
CCOc1ccc(NS(=O)(=O)c2cc(NC(=O)c3ccc(C)cc3)ccc2Cl)cc1	ELG1 DNA repair 6.51µM
CC1CCc2nc(/C(C#N)=C/c3ccncc3)sc2C1 (centres undefined)	ELG1 DNA repair inconclusive, BRCA1 expr up 11µM
COc1ccccc1CNC(=O)c1cc2cc(C)ccc2n1C	none (no result: IL-2 act, ELG1 DNA repair, BRCA1 expr up)
COc1ccc(OC2CCN(S(=O)(=O)c3ccc(C(C)=O)cc3)CC2)cc1	ELG1 DNA repair 20.6µM
Cc1nc(N2CCN(Cc3ccc(Cl)cc3)CC2)c2oc3ccccc3c2n1	ELG1 DNA repair 18µM
COc1cc(OC)c(OC)cc1/C=C1\CCC/C(=C\c2cc(OC)c(OC)cc2OC)C1=O	ELG1 DNA repair 15µM
COc1cc(-c2noc(CCCC(=O)NC3CCCCC3)n2)cc(OC)c1OC	ELG1 DNA repair 5.2µM
Cc1cccc(NC(=S)N/N=C/c2cccc(O)c2)c1C	ELG1 DNA repair 18µM
NC(=O)c1cccnc1Nc1cccc([N+](=O)[O-])c1	ELG1 DNA repair inconclusive, BRCA1 expr up 1.8µM
C/C(=N/OCc1ccc(Br)cc1)c1ccccn1	ELG1 DNA repair inconclusive, BRCA1 expr up 3.55µM
Cc1cc(C)c(Cn2c3ccccc3c3cnn(CC(=O)NCC(C)c4ccccc4)c(=O)c32)c(C)c1 (centres undefined)	none (no result: IL-2 act, ELG1 DNA repair, BRCA1 expr up)
COc1cccc(-c2noc(-c3cc4ccccc4oc3=O)n2)c1OC	Nrf2 ARE act 11µM (no result: IL-2 act, ELG1 DNA repair, BRCA1 expr up)
CCOc1cc(S(=O)(=O)N2CC=C(c3ccc(F)cc3)CC2)c(OCC)cc1-n1cnnn1	ELG1 DNA repair 5.8µM
Cc1ccc(SCc2cc(=O)[nH]c(/N=C(\N)Nc3ccccc3Sc3ccccc3)n2)cc1	none
CN(C(=O)c1cc2c(s1)-c1ccc(Cl)cc1SC2)c1cccc(C(F)(F)F)c1	none (no result: IL-2 act, ELG1 DNA repair, BRCA1 expr up)
C=CCC[C@@H](Cc1ccc(F)cc1)C(=O)OC[C@@H](Cc1c[nH]c2ccccc12)NC(=O)[C@@H](CC=C)CC(=O)NCCO	ELG1 DNA repair inconclusive
Cc1ccccc1OCC(=O)Nc1ccccc1CO	Nrf2 ARE act 10µM
O=C(NCCc1cccs1)C1CC(c2ccc([N+](=O)[O-])cc2)=NO1 (centres undefined)	ELG1 DNA repair inconclusive, BRCA1 expr up 10µM
N#Cc1ccccc1NC(=O)COc1ccccc1C(=O)Nc1ccccc1	ELG1 DNA repair 20.6µM
CC(C)C1C(=O)N(Cc2cn(CCC3OCCO3)nn2)CCS(=O)(=O)N1Cc1ccc(-c2ccc(F)cc2Cl)cc1 (centres undefined)	none (no result: ELG1 DNA repair)
CCOc1ccc(CC2NCCc3cc(OCC)c(OCC)cc32)cc1OCC (centres undefined)	ELG1 DNA repair 15µM
CCn1c(SCc2nc3ccccc3s2)nnc1-c1cccs1	ELG1 DNA repair inconclusive, Nrf2 ARE act 14µM
C=Cc1ccc(CSc2nc(-c3ccccc3C)nc3c2Cc2c(CO)cnc(C)c2O3)cc1	none (no result: IL-2 act, ELG1 DNA repair, BRCA1 expr up)
COc1cccc(C(=O)Nc2cccc(-c3nnc(-c4ccco4)o3)c2)c1	ELG1 DNA repair 23µM
COC(=O)c1cc2c(ccn2-c2ccc(F)cc2)n1CC(=O)N1CCN(C(=O)c2ccco2)CC1	ELG1 DNA repair 16µM
CCC(C)Sc1cc(-c2nc3ccccn3c2NC2CCCCC2)ccc1OC (centres undefined)	ELG1 DNA repair inconclusive
Clc1ccc(/C=N/N2CCN(Cc3ccccc3)CC2)cc1	ELG1 DNA repair inconclusive
COc1ccc(-n2nc(C(=O)N3CCN(c4cccc(C)c4)C(C)C3)c3c4ccccc4n(C)c3c2=O)cc1 (centres undefined)	none (no result: IL-2 act, ELG1 DNA repair, BRCA1 expr up)
O=C(CN(c1ccc(F)cc1)S(=O)(=O)c1ccc2c(c1)OCCO2)Nc1ccccc1	ELG1 DNA repair 21µM
COc1ccc(S(=O)(=O)N2CCc3ccccc32)cc1C(=O)NCCc1ccccn1	ELG1 DNA repair 18µM
O=C(CN(c1ccc2c(c1)OCCO2)S(=O)(=O)c1ccccc1)NCc1ccc(Cl)cc1	ELG1 DNA repair 26µM
CC(=O)N1CCc2c(sc3c2c(=O)n(-c2ccccc2Cl)c(=O)n3C)C1	none (no result: IL-2 act, ELG1 DNA repair, BRCA1 expr up)
CCOc1ccc(-n2cc(C(=O)Nc3ccccc3OCC)c3cc(OC)c(OC)cc3c2=O)cc1	none (no result: IL-2 act, ELG1 DNA repair, BRCA1 expr up)
CCN=C(Nc1ccc2c(c1)OCO2)SC1CC(=O)N(c2ccc(OC)cc2)C1=O (centres undefined)	ELG1 DNA repair 16µM
CCn1c(COc2ccccc2OC)nc2ccccc21	ELG1 DNA repair inconclusive, Nrf2 ARE act inconclusive
COc1ccc2cc3cc(C(=O)NCCc4ccc(OC)c(OC)c4)oc3nc2c1	ELG1 DNA repair 5.2µM
N#C/C(=N\Nc1ccc(Cl)cc1)C(N)=S	ELG1 DNA repair 9.2µM
COc1ccc(NC(C)C(=O)N/N=C/c2ccccc2OCc2ccc(Br)cc2)cc1 (centres undefined)	ELG1 DNA repair inconclusive, BRCA1 expr up 4µM
O=C(CCCCCNc1nc(=S)[nH]c2ccccc12)NCCc1ccc(Cl)cc1	none
COc1cc(C(=O)Nc2nc(OC)c(-c3ccccc3)c(OC)n2)cc(OC)c1OC	ELG1 DNA repair 9.2µM
CCCCc1nc2cc(C(=O)N3CCC[C@H]3CO)ccc2o1	ELG1 DNA repair inconclusive
C[C@@H]1CN([C@@H](C)CO)C(=O)c2cc(NC(=O)Nc3ccc4c(c3)OCO4)ccc2O[C@H]1CN(C)S(=O)(=O)c1ccc(F)cc1	ELG1 DNA repair 26µM
Cc1c(Cl)cccc1-c1ccc(C(=O)N2CCN(c3ccc([N+](=O)[O-])cc3)CC2)o1	ELG1 DNA repair 16µM
Cn1cnc(S(=O)(=O)N2CCCCC2c2cc(C(=O)Nc3cccc4c3CCCC4)no2)c1 (centres undefined)	none (no result: ELG1 DNA repair)
Cc1cc(C)nc(CCNC(=O)c2cc(COc3ccccc3)on2)n1	ELG1 DNA repair inconclusive, BRCA1 expr up 7.94µM
C#CC(=O)CC1(CN(Cc2ccccc2)C(=O)OC(C)(C)C)CCCCC1	none (no result: ELG1 DNA repair)

Screening data from PubChem BioAssay.
